# Screens (PubChem BioAssay)
# Sampled rows, rich in hits. Any-hit rate of the full collection: about 6%.
# D1 antagonist: human D1 dopamine receptor antagonism; P21728; HEK293 TREx D1 cells, calcium flux, dopamine EC80; active compounds read low; 360,000 compounds, 3.2% hits; activity change, negative = inhibition, % at 10 µM; in the data active = activity change below about -30%; note: % is set by controls: 0 for no effect and ±100 for the full control effect
#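 Cells carrying a force-coupled, tetracycline-inducible human D1 receptor report calcium flux. Each well gets a 10 s baseline, compound with 180 s monitoring, then an EC80 dopamine stimulus with a second 180 s kinetic read.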
# D1 potentiator: human D1 dopamine receptor positive modulation | P21728 | HEK293 TREx D1 cells, calcium flux, dopamine EC20 potentiation | potentiation, % at 10 µM | 360,000 compounds, 0.036% hits | AID 504651; in the data active = potentiation above about 30%; note: 0% is about no effect
# D1 ag: agonists of human D1 dopamine receptor; P21728; HEK293 T-REx D1 cells, calcium flux, agonist mode; activation, % at 2 µM; 360,000 compounds, 1% hits; AID 504660; in the data active = activation above about 30%; note: 0% is about no effect
#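 Inducible HEK293 T-REx D1 cells, force-coupled to calcium signalling, were plated at 4000 cells/well with tetracycline and held overnight at 30 C. After no-wash calcium dye loading, compound-evoked calcium rise over 180 s flagged agonists.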
# DRD3 antagonist: antagonists of human D3 dopamine receptor | D3R cells, DiscoveRx beta-arrestin luminescence, antagonist mode; active compounds read low | P35462 | max response, negative = inhibition, % | 360,000 compounds, 2.5% hits; in the data active = max response below about -50%; inconclusive = no clear call, values can overlap the other calls; note: % is set by controls: 0 for no effect and ±100 for the full control effect
# Target sequence (P35462 whole entry, looked up): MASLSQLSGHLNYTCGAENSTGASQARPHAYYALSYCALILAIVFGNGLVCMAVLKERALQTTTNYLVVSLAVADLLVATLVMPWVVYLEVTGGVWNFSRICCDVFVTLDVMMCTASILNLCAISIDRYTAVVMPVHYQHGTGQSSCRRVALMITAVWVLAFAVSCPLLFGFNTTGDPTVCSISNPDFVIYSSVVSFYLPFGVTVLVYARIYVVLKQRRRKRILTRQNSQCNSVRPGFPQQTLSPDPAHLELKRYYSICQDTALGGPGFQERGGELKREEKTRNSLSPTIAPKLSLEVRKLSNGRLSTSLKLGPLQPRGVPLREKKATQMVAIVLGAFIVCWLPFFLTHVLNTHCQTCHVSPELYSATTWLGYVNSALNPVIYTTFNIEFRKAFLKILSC
#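 Cells plated overnight at 1500 cells/well, then exposed to library compounds with dopamine controls for 90 minutes at 37 degrees C. DiscoveRx reagent added for 30–60 minutes at room temperature; luminescence read, quantitative HTS format.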
# D3 ag: agonists of human D3 dopamine receptor; P35462; AID 652048; max activation, %; 410,000 compounds, 0.58% hits; D3R DiscoveRx beta-arrestin cells, luminescence, 90 min; in the data active = max activation above about 30%; note: 0% is about no effect
#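 Agonist mode: compounds and dopamine controls were applied to plated cells for 90 min at 37 degrees C after an overnight attachment at 1500 cells/well. Luminescent read-out followed 30 - 60 minutes at room temperature with DiscoveRx detection reagent.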
# Active calls of the source: *; ? = inconclusive; nt = no result shown; ! = not active in a repeat.
SMILES,D1 antagonist,D1 potentiator,D1 ag,DRD3 antagonist,D3 ag
Cc1ccc(OCC(=O)N(Cc2ccco2)c2c(N)n(Cc3ccccc3)c(=O)[nH]c2=O)cc1C,-3,2,1,-1,7
O=C(NCc1ccccc1)OCCN1CCN(Cc2ccccc2)CCC1=O,-9,-4,-3,-68*,-10
COc1ccc(N(C(=O)c2ccco2)C(C(=O)NC2CCCCC2)c2cccs2)cc1OC (stereo not drawn),6,-4,2,-19,7
O=C(Nc1ccccc1C(F)(F)F)NC1CCCCCCC1,-31*,-5,3,18,7
Cc1nc2cc(Oc3nc(NCCN(C)C)nc4ccsc34)ccc2s1,nt,nt,nt,-59*,-15
COC(=O)c1cc(CN2CCN(c3ccccc3)CC2)ccc1O,-24,-4,1,-56*,5
O=C(CN1CCN(S(=O)(=O)N2CCOCC2)CC1)Nc1ccc(Cl)c(Cl)c1,-49*,-8,14,10,-21
COC(=O)c1ccccc1NC(=O)Cn1ncc2c(C)n(Cc3ccc(F)cc3)c(C)c2c1=O,-71*,-3,3,nt,10
O=C(NCc1ccc(F)cc1)c1ccc(CSCc2cccc(Cl)c2)o1,-1,-7,20,nt,-6
COc1ccc(CNC(=O)C2CCN(S(=O)(=O)c3c(C)noc3/C=C/c3ccccc3F)CC2)cc1,6,1,0,nt,7
CCc1[nH]nc2c1C(c1ccsc1)C(C#N)=C(N)O2 (stereo not drawn),-14,-1,-1,-11,-1
COc1ccc(/C=N/NC(=O)c2nc(-c3ccccc3)cc(-c3ccccc3)n2)cc1OC,-13,0,1,19,-5
Cc1ccc(C(CNC(=O)C(=O)Nc2ccc3c(c2)OCCO3)N2CCN(C)CC2)cc1 (stereo not drawn),18,-6,1,0,-13
Cc1cccc(S(=O)(=O)N2CCN(S(=O)(=O)c3ccc4c(c3)OCCO4)CC2)c1,-4,2,5,nt,nt
O=C(Cc1cc(=O)[nH][nH]1)N/N=C/C(Cl)=C/c1ccccc1,1,2,31*!,-11,6
O=C(N/N=C/c1cc([N+](=O)[O-])ccc1O)C12CC3CC(CC(C3)C1)C2,7,-6,4,-93*,-28
CC1CCC/C=C/C(=O)c2c(O)cc(O)cc2CC(=O)O1 (stereo not drawn),-9,-12,2,-89*,-51
c1cnc2cc3c(cc2n1)[C@@H]1CNC[C@H]3C1,nt,nt,nt,nt,4
CN1CCC(N(C)S(=O)(=O)c2ccc(NC(=O)COc3ccc(F)cc3)cc2)CC1,-26,-8,24,-21,-18
O=C(O)c1ccccc1C(=O)N1CCN(c2cccc(Cl)c2)CC1,-44*,-24,5,-55*,-18
Cc1ccccc1-c1nnc(CN2CCN(C(=O)c3ccco3)CC2)o1,-3,-2,1,1,20
Cc1ccc(NS(=O)(=O)c2c(C)[nH]c(C)c2C(=O)N2CCCC2)cc1Cl,-5,-8,1,-86*,-21
O=C(/C=C/c1ccnc2ccccc12)c1cccs1,2,6,0,-27,-1
COc1ccc(NC(=O)Cn2ncc(Cl)c(Cl)c2=O)cc1S(=O)(=O)N1CCOCC1,-40*,-12,0,0,3
CCNc1nc(Oc2ccc(C(=O)OC)cc2)nc(N(C)C)n1,-31*,-5,12,-22,2
SMILES,D1 antagonist,D1 potentiator,D1 ag,DRD3 antagonist,D3 ag
O=C(COC(=O)c1ccccc1NCCO)NCCC1=CCCCC1,-25,-2,1,-64*,-15
CN(C)CCC=C1c2ccccc2C=Cc2ccccc21,-100*,-5,13,-120*,-95
CC1=C(C(=O)NCc2ccc(C)cc2)C2(CCCCC2)OC1=O,7,-1,-2,nt,4
CC(Sc1nnnn1C1CC1)C(=O)N1CC(=O)Nc2ccccc21 (stereo not drawn),-32*,-3,1,33,8
COc1ccc2nc(SCC(=O)N3CC(=O)Nc4ccccc43)c(C#N)cc2c1,-30*,-3,32*,-2,-21
Cc1ccc(NC(=O)c2cccc3cccnc23)cc1,-31*,-7,0,-8,-4
CCOc1ccc(-c2nonc2NC(=O)c2ccco2)cc1OCC,-15,4,1,17,-5
Cc1ccc2occ(/C=N/NC(=O)c3ccc(Cl)cc3)c(=O)c2c1,-9,2,2,-6,-5
O=C(Cc1ccc(Cl)cc1Cl)NCc1cccnc1,-41*,-3,0,6,-1
CCOc1ccc(-c2ccc(NS(=O)(=O)c3ccc(C)cc3)cc2)nn1,14,0,2,nt,-3
OCCOCCNc1ncnc2c1cnn2-c1ccccc1,-45*,-9,0,32,-5
CC1OC(Nc2cccc3ccccc23)C(O)C(O)C1O (stereo not drawn),0,-8,2,?,-16
CCSc1nnc2ccc(-c3ccc(C)cc3)nn12,-28,-4,59*,5,2
CC(NC(=O)CCn1c(=O)c2cccn2c2ccc(F)cc21)c1ccccc1 (stereo not drawn),-8,-4,3,nt,-32
Cc1ccc(C(=O)N2CCN(Cc3ccc4c(c3)OCO4)CC2)o1,1,-8,0,-62*,2
CCOC(=O)Cc1nnc(NC(=O)CSc2ccc(Cl)cc2)s1,-32*,-2,10,-53*,-1
CCN(CC)C(=O)C(C(=O)c1cccc([N+](=O)[O-])c1)n1cc(Cl)ccc1=O (stereo not drawn),-37*,-2,1,-7,-2
O=C(C1CCN(S(=O)(=O)c2cccc3nsnc23)CC1)N1CC=C(c2ccccc2)CC1,nt,nt,nt,19,2
c1ccc2c(CCC3CCNCC3)c[nH]c2c1,nt,nt,nt,nt,-19
Cc1ccc(C(=O)NC(=S)Nc2cccc(NC(=O)c3ccccc3Cl)c2)cc1[N+](=O)[O-],-10,17,5,?,-15
CCc1ccc(C(=O)/C=C2\Sc3ccccc3NC2=O)cc1,-4,4,3,-147*,-10
S=C(Nc1ccc(Oc2ccccc2)cc1)NC1CCCC1,-22,-7,15,-5,0
COc1ccc(CCNC(=O)CSc2nnc(-c3ccc(C)cc3)c(-c3ccc(C)cc3)n2)cc1OC,-5,0,-2,nt,8
COC(=O)c1nc2ccc(C)cn2c1F,-58*,-4,0,2,0
CN(C(=O)c1cnc(N2CCOCC2)c2ccccc12)c1ccccc1F,12,-3,0,nt,4
